Measured values reported in ChEMBL document CHEMBL3988442, “University of Dundee, Small-Polar-MMV Screening Library” (2021).
About 13,000 (27%) of roughly 48,000 compounds showed an effect of 50% or more. Some of the results follow.

Test system: Wolbachia pipientis
Experiment: Anti-Wolbachia Cell-Based Screen
Format: functional
Set-up: scale not given: in the data most compounds retested in dose-response had high values
Conditions: 5 µM

SMILES | Percent Effect [%]
CN1C(=O)C[C@@H]2[C@@H]1CCN2S(=O)(=O)Cc1ccccc1 | -5.88
O=C(COCC(F)(F)F)NC1CCCc2cc(OC(F)F)ccc21 (stereo unspecified) | -1.083
N#Cc1cnc(NCCCN2C(=O)COc3ccccc32)c(Cl)c1 | 9.033
CCCC(=O)NCc1cccc(C(=O)OC)c1 | -9.94
CC(C)N(C)C(=O)C1CSCN1S(=O)(=O)c1ccccc1F (stereo unspecified) | 0.8894
Cc1cnn(CC2CCCCN2C(=O)c2cccc(C(N)=O)c2)c1 (stereo unspecified) | 110.6
Cc1c(-c2n[nH]c3c2CN(CC2CCOC2)CC3)cccc1C(F)(F)F (stereo unspecified) | -2.371
CCn1ncc2c1C(COCC1CC1)CN(C(=O)c1cccs1)C2 (stereo unspecified) | 2.096
Cc1cc(C)n(CC2CN(Cc3noc(C4CC4)n3)CCO2)n1 (stereo unspecified) | 115.4
COc1cccc(COCC(=O)N2CCCC(n3ccnc3C)C2)c1 (stereo unspecified) | -4.06
COCC(=O)N1CC[C@@H](OCC2CC2)[C@@H]1Cc1cccnc1.O=C(O)C(F)(F)F | 1.513
COc1ncnc(N)c1CNCC(C)Oc1ccccc1Cl (stereo unspecified) | -1.664
CCc1cc(NC(=O)C2CCCN(C(=O)NCC(C)C)C2)[nH]n1 (stereo unspecified) | 96.52
Cc1ncc(-c2ccnc(N[C@@H](C)CO)n2)c(C2CCCCC2)n1 | 99.14
CC(C1CCN(Cc2ccc(OC(F)F)cc2)CC1)N1CCOCC1 (stereo unspecified) | 6.94
Cc1nn(C)cc1C1=NS(=O)(=O)N(C)C(C(=O)Nc2ccc(Cl)cc2)=C1 | 140.7
CN(C)C(C(=O)NCC1(C)COC1)c1cccc(F)c1 (stereo unspecified) | 3.319
O=C(c1ccc(N2CCCCCC2)nn1)N1CCc2ccccc21 | 130.8
O=C(CCN1CCNCC1)N1CCC2(CC1)c1ccccc1CC2O (stereo unspecified) | 4.718
COC(=O)CNC(=O)c1sccc1N(C)S(=O)(=O)c1ccc(Cl)cc1 | 108.4
CN(C)Cc1ccnc(C2CCCN2Cc2cc3ccccc3s2)n1 (stereo unspecified) | 97.93
CCc1cc(N(C)CCc2noc(C)n2)nc(N2CCOCC2)n1 | -13.53
CC(C)NC(=O)N1CCC2(CC(=O)N(c3ccsc3)C2)C1 (stereo unspecified) | 94
CCC(=O)N1CCC2(CC1)COc1ccccc1S(=O)(=O)N(C)C2 | 3.45
NC(=O)NC(=O)CCN1C(=O)CC(Cc2ccc(F)cc2)C1=O (stereo unspecified) | 2.732
CCC(=O)N1CCN(C(=O)Nc2ccc(Cl)cc2)[C@H]2CS(=O)(=O)C[C@H]21 | 20.51

SMILES | Percent Effect [%]
Cc1cc(CNC(=O)N2CCc3ccccc32)on1 | 8.57
O=C(CNc1cccc(S(=O)(=O)C(F)F)c1)NCc1ccco1 | 4.728
Cn1cc(Br)cc1C(=O)NC1(C#N)CC1 | -11.26
CCn1cc(NC(=O)C2CCN(CCOC(C)C)CC2)cn1 | -5.388
CC(C)(C)Nc1c(C2CCCN(C(=O)C3CC3)C2)nc2ccccn12.Cl (stereo unspecified) | 97.63
N#Cc1ccnc(N2CCN(C(=O)Cc3ccc4c(c3)CCO4)CC2)c1 | -0.6491
CC(C)(C)NC(=O)c1cnc2n1CCCC2 | -4.757
Cc1cccc2c1nc1n2[C@@H](CNC2CCCCC2)COC1 | -2.586
CCOc1ccc(CNC(C)c2ccc3[nH]c(=O)[nH]c3c2)cc1 (stereo unspecified) | 115.8
Cc1ncc(CNCC2CCCN2c2cccnn2)s1 (stereo unspecified) | 6.124
CNC(=O)C1(CCCc2cccnc2)CCCCN1 (stereo unspecified) | -7.533
CNC(=O)c1c(C)cccc1NCc1noc(C2CC2)n1 | -16.59
Fc1ccc(CN2CCCC3(CCN(Cc4ncc[nH]4)C3)C2)cc1F (stereo unspecified) | 2.586
CS(=O)(=O)N1Cc2nccn2CC(Cn2ncccc2=O)C1 (stereo unspecified) | 1.411
COCC(=O)N1CCn2c(Cn3cncn3)cnc2C1C (stereo unspecified) | 79.44
Cc1cc(=O)c2ccccc2n1CC1CCCN(C)C1 (stereo unspecified) | -3.698
CNC(=O)CCOC(=O)c1cccc(-n2cccn2)c1 | -2.822
CC(NC(=O)Cc1cc2c(cc1Cl)OCCO2)c1ccncn1 (stereo unspecified) | -8.722
CC(C)[C@@H]1CN(Cc2cnc3c(S(C)(=O)=O)cnn3c2)C[C@H]1N(C)C | -1.352
CN(C)C1CCN(C(=O)c2n[nH]c3c2CCN(CC2CCC2)C3)CC1 | 111.2
CCCNCC1(O)CCCN(Cc2cccc(C)c2)C1=O (stereo unspecified) | 20.78
Cl.Cl.NCC(=O)N1CCCC(c2ccnc(Nc3cnccn3)n2)C1 (stereo unspecified) | 138.9
Cc1cccc(N(CCC#N)S(=O)(=O)CC2CCCCO2)c1 (stereo unspecified) | -8.784
Cc1ccc(CN2CCOCC2)cc1NC(=O)c1ccsc1 | -4.906
CS(=O)(=O)c1ccccc1NC(=O)N[C@@H]1c2ccccc2C[C@@H]1O | 6.839
